{"source": "PubChem BioAssay (NCATS)", "key": {"[1]": {"target": "Cytochrome P450 1A2 (Homo sapiens) (UniProt P05177)", "sequence (P05177 whole entry, looked up)": "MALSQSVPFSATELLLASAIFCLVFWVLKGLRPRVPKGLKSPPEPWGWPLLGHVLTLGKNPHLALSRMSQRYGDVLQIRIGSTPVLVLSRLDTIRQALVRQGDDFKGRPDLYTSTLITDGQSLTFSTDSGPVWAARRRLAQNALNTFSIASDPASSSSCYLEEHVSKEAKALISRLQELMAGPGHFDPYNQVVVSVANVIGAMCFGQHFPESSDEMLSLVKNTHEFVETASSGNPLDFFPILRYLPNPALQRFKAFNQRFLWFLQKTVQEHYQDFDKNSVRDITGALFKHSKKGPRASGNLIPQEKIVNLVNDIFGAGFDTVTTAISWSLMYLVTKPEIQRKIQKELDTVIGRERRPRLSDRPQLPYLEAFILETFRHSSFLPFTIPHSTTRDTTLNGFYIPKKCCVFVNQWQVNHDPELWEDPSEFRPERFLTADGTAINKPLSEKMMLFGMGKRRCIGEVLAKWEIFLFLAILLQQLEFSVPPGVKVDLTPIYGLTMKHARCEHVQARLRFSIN", "assay": "p450-cyp1a2 (AID 410; calls by dose curve)", "procedure,_shortened": "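Luminescent demethylation readout: Luciferin-ME (100uM, equal to Km) turned over by 20nM CYP1A2 for 60 min at room temperature after NADPH regeneration addition, following 10 min compound preincubation. Normalization used 57 uM furafylline as full inhibition.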"}, "[2]": {"target": "Glucocorticoid receptor (Homo sapiens) (UniProt P04150)", "sequence (P04150 whole entry, looked up, the tested form may be a part)": "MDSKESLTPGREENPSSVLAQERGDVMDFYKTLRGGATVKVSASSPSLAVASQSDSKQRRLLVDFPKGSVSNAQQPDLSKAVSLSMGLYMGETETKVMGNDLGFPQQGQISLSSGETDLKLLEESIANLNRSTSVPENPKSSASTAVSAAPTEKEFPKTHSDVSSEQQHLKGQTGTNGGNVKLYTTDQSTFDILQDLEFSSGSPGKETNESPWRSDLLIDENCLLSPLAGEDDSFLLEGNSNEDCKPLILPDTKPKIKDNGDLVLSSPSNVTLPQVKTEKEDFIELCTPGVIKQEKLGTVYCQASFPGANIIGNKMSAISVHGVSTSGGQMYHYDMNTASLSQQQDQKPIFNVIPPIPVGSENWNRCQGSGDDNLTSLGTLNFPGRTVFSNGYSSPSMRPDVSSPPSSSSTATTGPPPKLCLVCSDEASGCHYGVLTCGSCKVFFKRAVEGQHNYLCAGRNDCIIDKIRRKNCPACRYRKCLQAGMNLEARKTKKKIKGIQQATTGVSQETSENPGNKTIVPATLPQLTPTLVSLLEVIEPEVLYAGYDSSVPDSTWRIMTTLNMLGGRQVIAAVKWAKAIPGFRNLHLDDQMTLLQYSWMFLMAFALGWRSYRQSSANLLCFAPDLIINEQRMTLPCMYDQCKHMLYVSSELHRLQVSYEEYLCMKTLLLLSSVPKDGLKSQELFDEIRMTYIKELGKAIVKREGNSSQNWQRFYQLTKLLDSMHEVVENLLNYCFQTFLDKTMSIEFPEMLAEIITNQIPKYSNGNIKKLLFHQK", "assay": "GR-GFP Redistribution (AID 450;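 active = compounds whose dose series gives a full or clear partial fitted curve of increased nuclear translocation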; also: potency is read from the fitted curve at half-maximal effect)", "conditions": "U2OS GR-GFP nuclear translocation, laser cytometry, 2 h"}, "[3]": {"target": "Glucocorticoid receptor (Homo sapiens) (UniProt P04150)", "assay": "GR-EFC Redistribution (AID 451; calls by dose curve; also: potency is read from the fitted curve at half-maximal effect)", "conditions": "CHO-K1 GR-EFC translocation, beta-gal luminescence, 2 h", "procedure,_shortened": "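Translocation of GR-ED fusion to nuclear EA restores b-gal, read by luminescence after 1 h room-temperature detection. Engineered CHO-K1 biosensor cells, 1,000/well, exposed 2 h at 37 C to titrations up to 46 uM final.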"}, "[4]": {"target": "Mitogen-activated protein kinase 10 (Mus musculus) (UniProt Q61831)", "assay": "JNK3 AlphaScreen Assay (AID 530; active = well fitted curve in either direction with a large enough effect, not every such curve was filed as active;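 also: kinase came from lysate of stimulated human HepG2 cells; signal reports phosphorylation of biotinylated GST-cJun 1-79 at Ser73 with 10 µM ATP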)", "procedure,_shortened": "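qHTS titrations with 15 min compound pre-incubation before adding ATP (10 uM final). Read-out: AlphaScreen of Ser73-phosphorylated biotin-GST-cJun using HepG2 lysate JNK3 activated by IL-1β and TNFα.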"}, "[5]": {"target": "3',5'-cyclic-AMP phosphodiesterase 4B (Homo sapiens) (UniProt Q07343)", "sequence (Q07343 whole entry, looked up)": "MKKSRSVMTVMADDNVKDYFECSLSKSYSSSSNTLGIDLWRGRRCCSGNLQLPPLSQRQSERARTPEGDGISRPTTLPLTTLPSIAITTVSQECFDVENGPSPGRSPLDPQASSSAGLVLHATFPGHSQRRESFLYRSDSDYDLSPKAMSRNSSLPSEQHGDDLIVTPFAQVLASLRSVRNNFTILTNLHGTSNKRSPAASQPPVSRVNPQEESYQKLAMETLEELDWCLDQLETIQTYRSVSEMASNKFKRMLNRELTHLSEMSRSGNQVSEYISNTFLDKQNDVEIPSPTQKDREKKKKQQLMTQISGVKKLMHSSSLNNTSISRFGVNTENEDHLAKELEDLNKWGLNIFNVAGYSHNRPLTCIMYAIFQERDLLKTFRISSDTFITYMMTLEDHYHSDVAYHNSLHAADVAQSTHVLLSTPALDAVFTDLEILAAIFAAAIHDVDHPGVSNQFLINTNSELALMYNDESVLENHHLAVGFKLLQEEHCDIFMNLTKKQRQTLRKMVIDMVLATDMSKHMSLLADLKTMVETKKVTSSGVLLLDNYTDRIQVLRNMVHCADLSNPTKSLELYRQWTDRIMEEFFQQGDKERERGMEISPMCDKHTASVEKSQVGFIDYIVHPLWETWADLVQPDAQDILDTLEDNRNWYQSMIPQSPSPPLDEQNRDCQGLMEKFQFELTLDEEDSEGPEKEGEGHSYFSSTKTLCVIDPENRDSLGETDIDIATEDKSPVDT", "assay": "qHTS Assay for Inhibitors of PDE-IV (AID 607; active = well fitted activation curve with a large enough effect in the main read-out, with a control signal flat, not every such curve was filed as active)", "procedure,_shortened": "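Cell-based read-out of cAMP via a modified cyclic nucleotide-gated channel and membrane potential dye (535/590 nm) in HEK293 cells expressing PDE4 endogenously. Compounds tested up to 22.9 uM final; 100 uM RO 20-1724 reference.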"}, "[6]": {"assay": "qHTS Assay for Lipid Storage Modulators (AID 1519; calls by dose curve)", "conditions": "Drosophila S3 cells, BODIPY lipid droplet/cell ratio, laser cytometry, cells loaded with oleic acid", "procedure,_shortened": "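Cells seeded at 5,000 per well were treated with compounds over a concentration series and loaded with oleic acid (400 uM, as added). Lipid droplet fluorescence (488 nm excitation, 500-530 nm channel) was read by laser-scanning cytometry and normalized to 20 uM Triacsin C.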"}, "[7]": {"target": "Ubiquitin carboxyl-terminal hydrolase 1 (Homo sapiens) (UniProt O94782)", "sequence (O94782 whole entry, looked up)": "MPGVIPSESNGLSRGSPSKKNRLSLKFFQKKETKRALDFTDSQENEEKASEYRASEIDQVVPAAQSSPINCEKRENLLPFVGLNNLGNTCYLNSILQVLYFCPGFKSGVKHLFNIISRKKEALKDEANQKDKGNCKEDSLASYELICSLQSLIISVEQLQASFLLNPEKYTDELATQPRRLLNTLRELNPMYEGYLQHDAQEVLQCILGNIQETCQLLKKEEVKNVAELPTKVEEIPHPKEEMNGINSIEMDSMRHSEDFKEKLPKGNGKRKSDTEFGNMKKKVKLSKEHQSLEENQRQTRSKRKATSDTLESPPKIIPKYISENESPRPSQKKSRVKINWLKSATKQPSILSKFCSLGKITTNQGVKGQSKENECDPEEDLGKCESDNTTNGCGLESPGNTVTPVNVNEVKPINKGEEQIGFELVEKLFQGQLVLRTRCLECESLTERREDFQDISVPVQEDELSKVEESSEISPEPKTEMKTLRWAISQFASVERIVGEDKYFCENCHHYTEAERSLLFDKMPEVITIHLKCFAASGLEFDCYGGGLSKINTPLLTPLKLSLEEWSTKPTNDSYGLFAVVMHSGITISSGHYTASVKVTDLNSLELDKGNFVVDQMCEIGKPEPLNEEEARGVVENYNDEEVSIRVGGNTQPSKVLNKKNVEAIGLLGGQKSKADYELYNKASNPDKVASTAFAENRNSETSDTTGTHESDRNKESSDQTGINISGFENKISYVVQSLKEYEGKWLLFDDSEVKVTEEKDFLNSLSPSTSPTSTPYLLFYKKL", "assay": "Inhibitors of USP1/UAF1: Pilot qHTS (AID 504865);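 also: rhodamine fluorescence freed from ubiquitin-rhodamine substrate followed over time; top concentration of the series differs between compounds; nearly all actives have a fitted effect of over 35% in size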", "procedure,_shortened": "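Enzyme-free wells gave the negative control, while test wells held 1nM USP1/UAF1 preincubated with compound for 15 min at room temperature. Ub-Rho at 150nM final started the reaction, and fluorescence at 480/540 nm was recorded kinetically.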"}, "[8]": {"target": "DNA dC->dU-editing enzyme APOBEC-3G (Homo sapiens) (UniProt Q9HC16)", "sequence (Q9HC16 whole entry, looked up)": "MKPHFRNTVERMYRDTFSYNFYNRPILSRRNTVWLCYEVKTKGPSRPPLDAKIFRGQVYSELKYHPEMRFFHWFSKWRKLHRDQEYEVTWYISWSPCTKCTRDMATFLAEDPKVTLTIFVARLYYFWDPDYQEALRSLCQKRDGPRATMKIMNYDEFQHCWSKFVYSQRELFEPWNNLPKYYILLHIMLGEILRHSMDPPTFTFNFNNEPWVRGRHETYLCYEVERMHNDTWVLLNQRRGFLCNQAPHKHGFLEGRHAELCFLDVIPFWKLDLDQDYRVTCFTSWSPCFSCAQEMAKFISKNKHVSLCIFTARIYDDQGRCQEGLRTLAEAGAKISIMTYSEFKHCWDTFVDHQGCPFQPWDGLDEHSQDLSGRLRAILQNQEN", "assay": "qHTS for inhibitors of Vif-A3G interactions: Validation (AID 588379)", "procedure,_shortened": "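Yellow fluorescence (Ex 488, Em 500-530) of Vif-coexpressing HeLa A3G-eYFP cells, scanned by Acumen cytometer, reports blocked A3G degradation. Cells plated at 700/well overnight at 37 deg C before compound addition, then a further overnight compound incubation at 37 deg C.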"}, "[9]": {"system": "Zika virus NS2B-NS3 protease", "assay": "Primary screen GU AMC qHTS for Zika virus inhibitors (AID 1347154); also: nearly all actives have a fitted effect of over 70% in size", "procedure,_shortened": "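Fluorogenic AMC-substrate cleavage by noncovalent NS2B-NS3 protease complex (25 nM, pH 8.0 Tris buffer with Tween 20) followed for 15 minutes at room temperature (~20% conversion). Percent inhibition from ex340/em450 signal change, fitted by 4-parameter Hill equation.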"}, "[10]": {"assay": "Counterscreen qHTS for small molecule stabilizers of the endoplasmic reticulum resident proteome: GLuc-NoTag assay (AID 1508627)", "procedure,_shortened": "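Counterscreen line: SH-SY5Y-GLuc-NoTag cells, treated with compound 19 hr before a 4 hr, 100 nM thapsigargin calcium depletion. Secreted Gaussia luciferase in the medium was measured by luminescence after coelenterazine was added (0.07x final), with cells unlysed.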"}, "[11]": {"assay": "Confirmatory qHTS for small molecule stabilizers of the endoplasmic reticulum resident proteome: Secreted ER Calcium Modulated Protein (SERCaMP) assay (AID 1508628); also: potency is read from the fitted curve at half-maximal effect; nearly all actives have a fitted effect of over 40% in size", "procedure,_shortened": "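Reporter secretion upon ER calcium depletion (100 nM thapsigargin, 4 h, 37C) is measured as medium luminescence with coelenterazine, after 16 h compound pretreatment of SH-SY5Y-GLuc-SERCaMP cells; primary at three concentrations up to 38.3 uM, follow-up at 11 (up to 76.6 uM).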"}, "[12]": {"assay": "Cell Viability qHTS for small molecule stabilizers of the endoplasmic reticulum resident proteome (AID 1508629);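 also: human SH-SY5Y neuroblastoma cells carrying the GLuc-SERCaMP reporter; compound exposure about 46 h in total before the viability read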", "conditions": "cell viability counter-screen, 100 nM thapsigargin for final 4 h"}, "[13]": {"assay": "Primary qHTS for small molecule stabilizers of the endoplasmic reticulum resident proteome: Secreted ER Calcium Modulated Protein (SERCaMP) assay (AID 1508630)", "procedure,_shortened": "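The SH-SY5Y reporter protocol was run at 3 concentrations up to 38.3 uM (primary) or 11 concentrations (follow-up): 16 h compound, 100 nM thapsigargin for 4 h, then extracellular luciferase luminescence.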"}}, "note": "Results filed as inconclusive are left out. Entries that show only a call come without a potency. Calls of active or inactive are those of the source. Unless noted, calls follow the shape of the dose curve; as a rule, active = well fitted curve in the direction sought with a large enough effect; inconclusive = small, poorly fitted or top-dose-only effect, or another doubt; inactive = no such curve, though single readings can be large; an effect the other way counts as inactive or inconclusive. Where a SMILES comes first, the peptide text is derived from it. The star is where a group is joined. Cbz = O=C(OCc1ccccc1)*; CH2F = FC*", "data": [{"smiles": "COc1ccc(NS(=O)(=O)c2ccc(I)cc2)cc1N1CCN(C)CC1", "values": [{"measurement": "Potency", "setting": "[1]", "value": "inactive"}, {"measurement": "Potency", "setting": "[2]", "value": "> 46 µM (inactive)"}, {"measurement": "Potency", "setting": "[3]", "value": "> 46 µM (inactive)"}, {"measurement": "Potency", "setting": "[4]", "value": "inactive"}, {"measurement": "Potency", "setting": "[5]", "value": "inactive"}, {"measurement": "activity change, negative = inhibition", "setting": "[6]; at 57.5 µM (top of the series)", "value": "12.5% (inactive)"}, {"measurement": "max response", "setting": "[6]; measured here: cell count channel max response", "value": 18.9, "unit": "%"}, {"measurement": "max response", "setting": "[6]; measured here: lipid channel max response", "value": 28.9, "unit": "%"}, {"measurement": "Potency", "setting": "[7]", "value": "inactive"}, {"measurement": "Potency", "setting": "[8]", "value": "inactive"}, {"measurement": "Potency", "setting": "[9]", "value": "inactive"}, {"measurement": "Potency", "setting": "[10]", "value": "inactive"}, {"measurement": "Potency", "setting": "[11]", "value": "7.94 µM (active)"}, {"measurement": "max response", "setting": "[12]", "value": "-15.1% (inactive)"}]}, {"smiles": "O=c1oc(-c2ccc(C(F)(F)F)cc2)nn1Cc1cc(Cl)ccc1O", "values": [{"measurement": "Potency", "setting": "[9]", "value": "inactive"}, {"measurement": "Potency", "setting": "[13]", "value": "inactive"}]}, {"smiles": "COc1ccc(/C=C/C(=O)CC(=O)/C=C/c2cccc(O)c2OC)cc1O", "values": [{"measurement": "Potency", "setting": "[9]", "value": "inactive"}, {"measurement": "Potency", "setting": "[13]", "value": "inactive"}]}, {"smiles": "COC1C(O)C(CO)OC1n1cnc2c(NC3CCCCC3)ncnc21", "note": "(configuration not stated)", "values": [{"measurement": "Potency", "setting": "[9]", "value": "inactive"}, {"measurement": "Potency", "setting": "[13]", "value": "inactive"}]}, {"smiles": "O=[N+]([O-])c1ccc(CSc2ncnc3c2ncn3C2OC(CO)C(O)C2O)cc1", "note": "(configuration not stated)", "values": [{"measurement": "Potency", "setting": "[9]", "value": "inactive"}, {"measurement": "Potency", "setting": "[13]", "value": "inactive"}]}, {"smiles": "N[C@@H](C(=O)O)[C@@H](CC(=O)O)c1ccc(Cl)cc1", "values": [{"measurement": "Potency", "setting": "[9]", "value": "inactive"}, {"measurement": "Potency", "setting": "[13]", "value": "inactive"}]}, {"smiles": "Clc1ccc2ncnc(NCc3ccc4c(c3)OCO4)c2c1", "values": [{"measurement": "Potency", "setting": "[9]", "value": "inactive"}, {"measurement": "Potency", "setting": "[13]", "value": "inactive"}]}, {"smiles": "CC1(C)Oc2ccc(C#N)cc2[C@@H](OC2=CC(=O)CC2)[C@@H]1O", "values": [{"measurement": "Potency", "setting": "[9]", "value": "inactive"}, {"measurement": "Potency", "setting": "[13]", "value": "inactive"}]}, {"smiles": "COC(=O)C[C@H](NC(=O)[C@H](C)NC(=O)[C@@H](NC(=O)OCc1ccccc1)C(C)C)C(=O)CF", "note": "(Cbz-Val-Ala-Asp(OMe)-CH2F)", "values": [{"measurement": "Potency", "setting": "[9]", "value": "inactive"}, {"measurement": "Potency", "setting": "[13]", "value": "inactive"}]}, {"smiles": "NC1(C(=O)O)CCc2cc(P(=O)(O)O)ccc21", "note": "(configuration not stated)", "values": [{"measurement": "Potency", "setting": "[9]", "value": "inactive"}, {"measurement": "Potency", "setting": "[13]", "value": "inactive"}]}, {"smiles": "CCCCC/C=C\\C/C=C\\C/C=C\\C/C=C\\CCCCCC(=O)O", "values": [{"measurement": "activity change, negative = inhibition", "setting": "[9]", "value": "-5.55% [at 6.83 µM] (inactive)"}, {"measurement": "activity change, negative = inhibition", "setting": "[13]", "value": "14.9% [at 3.88 µM] (inactive)"}]}, {"smiles": "CCCCCCOC(=O)C1(O)CC2OC1(C)n1c3ccccc3c3c4c(c5c6ccccc6n2c5c31)C(=O)NC4", "note": "(configuration not stated)", "values": [{"measurement": "activity change, negative = inhibition", "setting": "[9]", "value": "19.5% [at 4.99 µM] (inactive)"}, {"measurement": "activity change, negative = inhibition", "setting": "[13]", "value": "-23% [at 3.88 µM] (inactive)"}]}, {"smiles": "CCCCCCCCCCCCCCCC(=O)OCC(COP(=O)(O)O)OC(=O)CCCCCCCCCCCCCCC", "note": "(configuration not stated)", "values": [{"measurement": "activity change, negative = inhibition", "setting": "[9]", "value": "13.2% [at 6.83 µM] (inactive)"}, {"measurement": "activity change, negative = inhibition", "setting": "[13]", "value": "-28.1% [at 3.88 µM] (inactive)"}]}, {"smiles": "CNc1ncnc2c1ncn2[C@H]1C[C@H](O)[C@@H](CO)O1", "values": [{"measurement": "Potency", "setting": "[9]", "value": "inactive"}, {"measurement": "Potency", "setting": "[13]", "value": "inactive"}]}, {"smiles": "C=C1CC[C@H](O)C/C1=C/C=C1\\CCC[C@]2(C)C([C@H](C)CCCC(C)(C)O)CC[C@@H]12", "note": "(some centres not stated)", "values": [{"measurement": "Potency", "setting": "[9]", "value": "inactive"}, {"measurement": "Potency", "setting": "[13]", "value": "inactive"}]}]}
